GLP1R ag = qHTS of GLP-1 Receptor Agonists; Glucagon-like peptide 1 receptor (Homo sapiens), P43220; HEK293 GLP-1R CRE-luciferase, luminescence, 4-6 h; cells express a hypersensitive GLP-1R form; Potency, µM (top dose mostly 45.6 µM), without a hit: at the highest dose activation, most hits filed as activators; actives 0.007% (n = 380,000); note: % of control where 0% means no effect
Target sequence (P43220 whole entry, looked up): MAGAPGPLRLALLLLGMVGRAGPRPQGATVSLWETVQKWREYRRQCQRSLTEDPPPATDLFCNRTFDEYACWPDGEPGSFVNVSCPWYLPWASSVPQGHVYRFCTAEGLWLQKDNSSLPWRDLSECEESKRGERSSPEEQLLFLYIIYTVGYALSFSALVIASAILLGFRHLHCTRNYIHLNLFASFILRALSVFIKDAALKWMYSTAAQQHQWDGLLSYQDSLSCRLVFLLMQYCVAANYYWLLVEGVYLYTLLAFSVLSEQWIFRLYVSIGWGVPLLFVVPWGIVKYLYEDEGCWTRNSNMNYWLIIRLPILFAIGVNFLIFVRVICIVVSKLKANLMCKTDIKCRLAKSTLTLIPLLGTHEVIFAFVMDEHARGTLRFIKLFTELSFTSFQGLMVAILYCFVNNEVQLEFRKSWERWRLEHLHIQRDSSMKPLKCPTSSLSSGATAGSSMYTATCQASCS
GLP1R cytotox = qHTS of GLP-1 Receptor Inverse Agonists: Cytotox Screen; Potency, µM (series often up to 38.3 µM), for inactives: top-dose activity change, negative = inhibition, most hits filed as inhibitors; HEK293 cAMP-luciferase reporter cells, luminescence, 24 h; AID 624418, 2012; actives 0.13% (n = 410,000);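 note: loss of luciferase light is scored as toxicity; % is set by controls: 0 for no effect and ±100 for the full control effect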
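Cells in DMEM/10% Nu serum/1% pen-strep, 1536-well format. Pre-incubated 12 h, dosed with 23 nL compound, incubated a further 24 h. Luciferase detection, 12 min at room temp, luminescence.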
GLP1R inv ag = qHTS of GLP-1 Receptor Inverse Agonists (Inhibition Mode); Glucagon-like peptide 1 receptor (Homo sapiens), P43220; HEK293 GLP-1R CRE-luciferase, luminescence, 24 h; GLP-1R form is constitutively active; Potency, µM (highest dose often 38.3 µM), inactives show at the top dose activity change, negative = inhibition, usual class: inhibitors; actives 1.6% (n = 410,000); AID 624417, 2012; note: % is set by controls: 0 for no effect and ±100 for the full control effect; nearly all actives have a fitted effect of over 55% in size
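GLP-1R inverse agonism mode: basal reporter luminescence in engineered HEK293 cells measured after one day of compound exposure at 37 deg C, with a 12 min room-temperature detection step.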
* = called active by the depositor. Most compounds without a hit are left out; they make up all but 1.7% or so of the library. Calls come from the whole dose curve; as a rule, active = well fitted curve in the direction sought with a large enough effect; inconclusive = small, poorly fitted or top-dose-only effect, or another doubt; inactive = no such curve, though single readings can be large; an effect the other way counts as inactive or inconclusive. Potency is the fitted concentration of half-maximal effect.

`Cc1ccsc1C(=O)C1CCCN(Cc2cccc(OCCO)c2)C1` (stereo not given) gave GLP1R ag 11%, GLP1R cytotox -13% and GLP1R inv ag -10%.
For CC1=CC2=NC(=O)/C(=C\c3cccn3CCOc3cc(C)ccc3C)C(=N)N2O1 the results were GLP1R ag 12%, GLP1R cytotox inconclusive and GLP1R inv ag inconclusive.
`CN(C)C1(CNC(=O)Nc2ccc(Cl)c(Cl)c2)CCCCC1` gave GLP1R ag -4%, GLP1R cytotox inconclusive and GLP1R inv ag 4µM*.
`CC1CN(c2nc(-c3ccc(Br)cc3)nnc2-c2ccccc2)CC(C)N1` (stereo not given) gave GLP1R ag 5%, GLP1R cytotox inconclusive and GLP1R inv ag 2.8µM*.
For COc1ccccc1N(CC(=O)NC1CCCC1)C(=O)c1cnn(C(C)C)c1 the results were GLP1R ag 1%, GLP1R cytotox -7% and GLP1R inv ag 1%.
For CCn1nc(/C=C/c2ccccc2)nc2c(=O)n(C)c(=O)nc1-2 the results were GLP1R ag -2%, GLP1R cytotox inconclusive and GLP1R inv ag inconclusive.
Screening NC1=C(Br)C(=O)c2ncccc2C1=O returned GLP1R ag -12%, GLP1R cytotox 4µM* and GLP1R inv ag 3.2µM*.
CN1CC2=Cc3ccccc3OC23Oc2ccccc2C=C3C1 was read as GLP1R ag -27%, GLP1R cytotox inconclusive and GLP1R inv ag inconclusive.
`Cc1oc(-c2cccc(Cl)c2)nc1CN1CCCC(C(=O)NC(C)c2ccc3c(c2)OCCO3)C1` (stereo not given) gave GLP1R ag -2%, GLP1R cytotox inconclusive and GLP1R inv ag inconclusive.
For CCOC(=O)C1CCCN(S(=O)(=O)c2ccc3c4c(cccc24)C(=O)N3CC)C1 (stereo not given) the results were GLP1R ag 22%, GLP1R cytotox 137% and GLP1R inv ag 12%.
CC(=O)Nc1cccc(-c2csc(C(O)c3cccc(Cl)c3)n2)c1 (stereo not given) was read as GLP1R ag 4%, GLP1R cytotox -1% and GLP1R inv ag inconclusive.
For c1ccc2c(c1)-c1cccc3cccc-2c13 the results were GLP1R ag 5%, GLP1R cytotox 2% and GLP1R inv ag 15%.
For Cc1nc2ccc(NC(=O)c3cccc(S(=O)(=O)N(C)c4ccccc4)c3)cc2s1 the results were GLP1R ag -32%, GLP1R cytotox inconclusive and GLP1R inv ag 5.6µM*.
`COC(=O)C1=C(c2cccc(OCc3ccccc3)c2)C[C@@H]2CC[C@H]1N2C(=O)NCc1cccc(OC)c1` gave GLP1R ag -4%, GLP1R cytotox 11% and GLP1R inv ag inconclusive.
Screening Fc1ccc(CCNCc2cccc(Cl)c2)cc1 returned GLP1R ag 17%, GLP1R cytotox -2% and GLP1R inv ag inconclusive.
For Cc1ccc(-c2nnc(N3CCC(C)CC3)c3ccccc23)cc1C the results were GLP1R ag 0%, GLP1R cytotox inconclusive and GLP1R inv ag 2.5µM*.
Screening COc1ccc2sc(-c3ccc(SC)cc3)c(-c3ccc(O)cc3)c2c1 returned GLP1R ag -5%, GLP1R cytotox inconclusive and GLP1R inv ag 5.6µM*.
For O=C(CCl)Nc1cc(S(=O)(=O)N2CCCCCC2)ccc1Cl the results were GLP1R ag -5%, GLP1R cytotox 11µM* and GLP1R inv ag inconclusive.
`O=c1cc(CSc2ccc(Cl)cc2)nc(-c2ccccn2)[nH]1` gave GLP1R ag 7%, GLP1R cytotox inconclusive and GLP1R inv ag inconclusive.
For CCOCc1c(C(=O)Nc2ccc3nc(N4CCOCC4)sc3c2)oc2ccccc12 the results were GLP1R ag -28%, GLP1R cytotox inconclusive and GLP1R inv ag inconclusive.
`CCN1CCN(Cc2cc(Br)cc(OC)c2O)CC1` gave GLP1R ag 9%, GLP1R cytotox -15% and GLP1R inv ag 0%.
Screening O=c1[nH]c(=O)n(C2CCCCCC2)c(O)c1C=NCC1CCCO1 (stereo not given) returned GLP1R ag -1%, GLP1R cytotox -16% and GLP1R inv ag -8%.
CCN(CC)CCNc1ccc(CO)c2oc3ccccc3c(=O)c12 was read as GLP1R ag -2%, GLP1R cytotox inconclusive and GLP1R inv ag inconclusive.
Screening CC(N)Cc1ccc2c(c1)OCO2 (stereo not given) returned GLP1R ag 19%.
Screening CCCCCCCCN1C(=O)[C@H](CC(=O)N2CCCCC2)C[C@@]2(C(=O)OCC)CCCC=C12 returned GLP1R ag -2%, GLP1R cytotox -11% and GLP1R inv ag inconclusive.
For CCOc1cc(CNCCc2c[nH]c3ccccc23)cc(Cl)c1OCC the results were GLP1R ag -5%, GLP1R cytotox inconclusive and GLP1R inv ag 11µM*.
`O=C(CNC(=O)c1cccc(S(=O)(=O)N2CCc3ccccc32)c1)Nc1ccccc1Br` gave GLP1R ag -6%, GLP1R cytotox -20% and GLP1R inv ag inconclusive.
Screening Cc1ccc2c(c1)[C@]13CCCC[C@@H]1[C@@H](C2)N(C)CC3 returned GLP1R ag 8%.
For COCCCNC(=S)NCCCNc1nc2cc(C)cc(C)c2cc1C#N the results were GLP1R ag 23%, GLP1R cytotox -2% and GLP1R inv ag 11µM*.
For COC(=O)C1=C(c2ccc(F)cc2OCc2ccccc2)C[C@@H]2CC[C@H]1N2C(=O)NCCOc1ccccc1 the results were GLP1R ag 3%, GLP1R cytotox 0% and GLP1R inv ag inconclusive.
`CCCCCCN1C[C@@H](n2cc(C3CC3)nn2)[C@H](O)C[C@@H]1c1ccc(C)cc1` gave GLP1R ag 1%, GLP1R cytotox inconclusive and GLP1R inv ag 4µM*.
Screening CC[C@@]1(c2ccccc2OC)ON(c2ccccc2C(F)(F)F)C1=O returned GLP1R ag -4%, GLP1R cytotox -9% and GLP1R inv ag -11%.
For COc1cc(/C=C(/C)[N+](=O)[O-])ccc1OCc1ccccc1Cl the results were GLP1R ag -8%, GLP1R cytotox inconclusive and GLP1R inv ag 7.1µM*.
For Cc1ccc([C@H]2C[C@@H](n3cc(C4CC4)nn3)[C@H](O)CN2Cc2cccs2)cc1 the results were GLP1R ag 12%, GLP1R cytotox -2% and GLP1R inv ag inconclusive.
Screening NC(CCc1ccccc1)c1csc(NC(=O)Nc2ccccc2Oc2ccccc2)n1 (stereo not given) returned GLP1R ag -2%, GLP1R cytotox -18% and GLP1R inv ag inconclusive.
Screening Cc1ccc(N(CCC#N)C(=O)CCl)cc1C returned GLP1R ag -1%, GLP1R cytotox inconclusive and GLP1R inv ag 2.8µM*.
CSc1cccc(CNC(=O)C2CCC(=O)N(Cc3cccc(C(F)(F)F)c3)C2)c1 (stereo not given) was read as GLP1R ag -3%, GLP1R cytotox -3% and GLP1R inv ag inconclusive.
